# VACV Venus inh: vaccinia inhibition (Venus reporter); Vaccinia virus Venus reporter expression, fluorescence; Potency, µM (series often up to 36.5 µM), without a hit: top-dose activity change, negative = inhibition, usual class: inhibitors; 0.46% of 330,000 active; calls by dose curve; tested in A549 cells; also: potency is read from the fitted curve at half-maximal effect; nearly all actives have a fitted effect of over 30% in size
# HCV inh: inhibitors of hepatitis C virus infection; Huh7.5.1 HCVcc-Cre infection, luciferase reporter, 44 h; Potency, µM (doses to about 41.8 µM), inactives show at the highest dose activity change, negative = inhibition, most hits filed as inhibitors; 3.4% of 340,000 active; active = well fitted inhibition curve with a large enough effect; inconclusive = small, poorly fitted or top-dose-only effect, or another doubt; inactive = no such curve, though single readings can be large or run the other way; also: potency is read from the fitted curve at half-maximal effect
#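 After 44 h co-culture of compound, cells and HCVcc-Cre (~0.5 moi), substrate is added for 15 min at room temperature and luciferase measured over 15 sec. Cells were seeded at 1,000/well and pre-cultured 4 h.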
# Vaccinia mCherry: inhibitors of vaccinia virus infection (mCherry reporter signal); Vaccinia virus mCherry reporter infection, fluorescence; 0.63% of 310,000 active; Potency, µM (titrated, usually from 36.5 µM), for inactives: at the highest dose activity change, negative = inhibition, most hits filed as inhibitors; calls by dose curve; tested in A549 cells; also: potency is read from the fitted curve at half-maximal effect; nearly all actives have a fitted effect of over 35% in size
# Lassa entry inh: inhibitors of Lassa virus binding or cell entry. 1.2% of 300,000 active. Potency, µM (doses to about 37.9 µM), inactives show at the top dose activity change, negative = inhibition, usual class: inhibitors. Lassa virus pseudotype entry inhibition, cell reporter; calls by dose curve; tested in HEK293 cells; also: potency is read from the fitted curve at half-maximal effect; nearly all actives have a fitted effect of over 50% in size
# MARV entry inh: blocks Marburg virus binding to or entry into cells; Potency, µM (doses to about 37.8 µM), without a hit: top-dose activity change, negative = inhibition, actives largely listed as inhibitors; 1.8% of 300,000 active; Marburg virus pseudotyped entry inhibition, cell reporter; calls by dose curve; tested in HEK293 cells; also: potency is read from the fitted curve at half-maximal effect
# HCMV inh: inhibitors of human cytomegalovirus. AID 1259415. 4.5% of 410,000 active. HFF cells, HCMV-luciferase reporter, 72 h; hits give low values. activity change, negative = inhibition, % at 57.5 µM; in the data active = activity change below about -60%; inconclusive = no clear call, values can overlap the other calls; inactive = above about -39%
#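 Inhibition of viral replication was scored as loss of reporter luminescence in HFFs infected with HCMV-luciferase (MOI 1 PFU/cell) for 72 h; compounds tested at 2 doses, normalized to buffer and Salinomycin controls.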
# * hit, by the source's call; i = inactive; ? = inconclusive; nt = no result shown; [ ] = another dose, or the depositor's remark. Most compounds without a hit are left out; they make up all but 7.8% or so of the library. % is scaled to controls: 0 for no effect and ±100 for the full control effect.
SMILES,VACV Venus inh,HCV inh,Vaccinia mCherry,Lassa entry inh,MARV entry inh,HCMV inh
CN1CCN(C(=O)C2CCN(S(=O)(=O)c3cnc[nH]3)CC2)CC1,-8.0%,11.8%,i,-1.5%,-12.5%[46.1 µM],15.7
COc1ccc(OC)c(Nc2cc(C)c3ccccc3n2)c1,nt,-8.8%,nt,nt,nt,-4.4
CCS(=O)(=O)c1cccc(C(=O)N2CCN(c3nc4c(C)ccc(Cl)c4s3)CC2)c1,-16.0%[7.34 µM],nt,-9.3%[7.34 µM],?,nt,?
[O-][n+]1c2c(c3c4non(O)c4ccc31)CCCC2,-1.7%,-23.3%,-3.7%,-3.6%,2.5%,-97.1*
COc1ccc(C2CC(c3ccccc3)=NN2S(=O)(=O)c2ccc(C)cc2)c(OC)c1 (stereo unspecified),-19.2%,?,-24.6%,?,?,-62.6*
O=C(CC(=O)N/N=C/c1ccc(C(=O)O)cc1)NCCc1ccccc1,nt,3.7%,nt,nt,nt,-97.2*
CCOC(=O)N1CCN(S(=O)(=O)Cc2ccccc2)CC1,10.2%,-0.1%,nt,1.3%,-0.5%,-4.5
CCOC(=O)N1CCN(C(=O)C2CCN(S(=O)(=O)c3c(C)cc(C)cc3C)CC2)CC1,nt,-13.7%,nt,?,11.1%,-106.8*
c1cncc(CNc2nc(-c3cccnc3)nc3ccccc23)c1,-17.2%,22.4µM*,i,?,-4.2%[46.1 µM],-12.3
Cc1nn(C)c2c1c(C(F)(F)F)cc(=O)n2CC(=O)N1CCCCC1,-2.3%,nt,9.7%,-4.3%[46.1 µM],nt,-8.3
CC1=Nc2cc(C(=O)N3CCCC3)ccc2Sc2c(C)ccc(C)c21,nt,1.5%,nt,nt,nt,-99.6*
Cc1c(Cl)cccc1NC(=S)N1CCCN(Cc2ccccc2F)C1,-21.9%,0.9%,?,?,10µM*,-8.6
Cc1cccc(C(=O)Nc2ccccc2C(=O)OCc2cc(=O)n3nc(C4CC4)sc3n2)c1,-7.0%,nt,-10.4%,15.9%[46.1 µM],nt,-0.7
CCOC(=O)CC[C@H](NC(=O)Cn1cnc2c(SC)nc(N)nc21)C(=O)OCC,0.2%,-2.7%,-13.7%,nt,nt,-6.5
CCN(CC)CCN1C(=O)C(O)=C(C(=O)c2ccco2)[C@@H]1c1ccccn1,nt,nt,nt,nt,16.1%[46.1 µM],nt
CC(C)N1C(=S)N=C2C=C(C(F)(F)F)C=CC21 (stereo unspecified),nt,nt,nt,nt,-17.8%[46.1 µM],nt
O=C(C[n+]1cc(-c2ccc(F)cc2)n2c1CCC2)Nc1nc(-c2ccc(F)cc2)cs1,-8.9%,?,i,15.7%,13.3%,118.8
O=C(Nc1ccc2c(c1)OCCO2)C1c2ccccc2OCC(=O)N1CCc1c[nH]c2ccccc12 (stereo unspecified),-0.4%,nt,0.2%,nt,nt,14.2
CCOC(=O)Cn1nc(/C=C/c2ccc(OC)cc2)ccc1=O,0.0%,7.5%,-0.3%,7.4%,-7.4%,-105.6*
COc1ccc(CNC(=O)Cn2cnc3c(SC)nc(N)nc32)cc1,-12.5%,8.91µM*,-7.8%,nt,nt,-15.1
O=C1N(Cc2cccc(Cl)c2)C[C@@H]2C[C@@H](c3cccn3-c3nccs3)N3CCC[C@@]123,11.2%,?,?,?,11.2µM*,-20.2
O=[N+]([O-])c1cccc(/C=N/Nc2nc(N3CCOCC3)nc(N3CCOCC3)n2)c1,5.4%,-3.4%,-2.6%,-1.4%,?,-92.6*
CC(C)(C)[C@]1(O)CCN2CC3c4ccccc4CCc4cccc(c43)[C@@H]2C1 (stereo partly specified),nt,nt,nt,nt,4.47µM*,nt
O=C(c1cccs1)N1N=C(c2ccccc2)CC1c1ccccc1 (stereo unspecified),-18.1%,14.1µM*,-13.8%,?,?,?
Cc1ccc(C2=NCC(C)n3c2c2ccc(C(F)(F)F)cc2[n+]3[O-])cc1 (stereo unspecified),nt,nt,nt,nt,nt,22.7
SMILES,VACV Venus inh,HCV inh,Vaccinia mCherry,Lassa entry inh,MARV entry inh,HCMV inh
Cc1ccc(C)c(N2CCN(C3CCCCC3NS(=O)(=O)c3ccccc3)CC2)c1 (stereo unspecified),nt,11.2µM*,nt,nt,nt,nt
COc1ccccc1/C=C/C=N/Nc1cccc(C(=O)O)c1,-24.3%,-22.1%,?,5.01µM*,?,116.1
COc1ccc(CCNc2oc(COc3ccc(Br)cc3)nc2C#N)cc1OC,-2.7%,?,-7.4%,nt,nt,-13.9
CCc1ccc2nc(N(CCCN(C)C)C(=O)c3ccc(S(=O)(=O)N4CCc5ccccc5C4)cc3)sc2c1,-22.8%,?,-9.9%,-16.6%,?,-61.6*
O=C(c1ccncc1)N1N=C2CCCCCC2C1(O)C(F)(F)F (stereo unspecified),nt,17.9%,nt,12.3%,5.6%,?
CCOc1cc(/C=N/n2cnnc2)ccc1OCC(=O)Nc1ccccc1OC,-10.8%,-3.9%,nt,-1.2%,-2.1%,-15.1
COc1ccccc1C(=O)Nc1cccc(C(=O)OCc2cc(=O)n3nc(C)sc3n2)c1,-28.2%,nt,-28.4%,3.2%[46.1 µM],nt,68.9
